Results taken from PubChem BioAssay AID624330 (Southern Research Specialized Biocontainment Screening …, 2012).
Out of some 340,000 compounds screened, about 2,100 (0.62%) were called active.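 The calls were made as follows: active = first-screen hits whose inhibition reached a set limit at any dose in the follow-up dose series; inconclusive = inhibition above the set first-screen limit but never retested; inactive = the rest.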 These entries were drawn from the full list. Potency and affinity values are given separately.

Biological target: Rac GTPase-activating protein 1 (Homo sapiens) (UniProt Q9H0H5)
Sequence (Q9H0H5 whole entry, looked up): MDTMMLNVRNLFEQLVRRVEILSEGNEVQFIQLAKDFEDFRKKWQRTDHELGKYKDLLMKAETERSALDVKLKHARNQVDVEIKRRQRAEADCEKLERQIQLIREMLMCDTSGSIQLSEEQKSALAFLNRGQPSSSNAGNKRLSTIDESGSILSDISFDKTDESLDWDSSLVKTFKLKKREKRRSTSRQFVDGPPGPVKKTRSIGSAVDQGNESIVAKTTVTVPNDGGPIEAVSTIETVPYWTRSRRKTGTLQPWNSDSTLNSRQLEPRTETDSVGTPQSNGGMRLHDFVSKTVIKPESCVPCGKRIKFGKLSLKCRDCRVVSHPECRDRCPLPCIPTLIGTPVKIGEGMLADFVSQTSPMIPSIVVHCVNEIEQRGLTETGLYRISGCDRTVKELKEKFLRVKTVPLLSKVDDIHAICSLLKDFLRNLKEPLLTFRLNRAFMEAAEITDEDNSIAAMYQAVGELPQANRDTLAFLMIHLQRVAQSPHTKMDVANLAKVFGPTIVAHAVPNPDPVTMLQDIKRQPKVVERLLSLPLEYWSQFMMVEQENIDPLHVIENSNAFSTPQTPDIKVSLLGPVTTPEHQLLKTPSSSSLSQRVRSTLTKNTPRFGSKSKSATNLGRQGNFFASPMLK
Assay: blockers of MgcRacGAP-driven Rac1 GTP hydrolysis – biochemical, ADP Hunter fluorescence, primary and confirmatory, confirmation (AID 624330);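 also: fluorescence reports GDP produced by GAP-driven GTP hydrolysis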
Details: MgcRacGAP-stimulated Rac1 GTP hydrolysis, at 30 µM, active compounds read high, GST-tagged Rac1 F28L mutant substrate

inhibition, inactive:
Cc1ccc(C(=O)c2coc3ccc(O)c(Cl)c23)cc1 16%
CN(C)Cc1c(O)ccc2occ(C(=O)c3ccccc3)c12 6.64%
COc1ccc(NC(=O)COc2ccc3c(c2)OCO3)cc1 6.39%
COc1cccc(CN2CC(C(=O)NC3CCCCCC3)CCC2=O)c1 (stereo not drawn) 2.79%
CCN(CCNCC(O)COCc1ccc(Cl)cc1)c1cccc(C)c1 (stereo not drawn) 31.7%
CC(C)c1ccccc1OCC(O)CN(CC(O)COc1cccc2ccccc12)C(C)C (stereo not drawn) 4.64%
C=CCOc1ccc(C(=O)Nc2ncn[nH]2)cc1 4.62%
COc1ccc(NC(=O)C2CCCO2)cc1OC (stereo not drawn) 10.4%
COc1ccc([C@@H](OC)[C@@]2(Cc3ccc(O)cc3)N=C(N)N(C)C2=O)cc1 0.02%
COc1ccc(NC(=O)c2ccccc2NC(=O)C2CCCO2)cc1 (stereo not drawn) 10.5%
CC(=Nc1ccccc1)c1sc2ccccc2c1O 19.1%
CC(=Nc1ccc(C)cc1)c1sc2ccccc2c1O 2.37%
O=c1[nH]c(SCc2ccccc2)nc2ccsc12 6.38%
O=C(NCc1ccccc1)/C(=C\c1ccccc1)NC(=O)c1ccco1 6.99%
O=C(NCc1ccccc1)/C(=C/c1ccccc1)NC(=O)c1ccco1 2.6%
COc1ccc(NC(=S)N2CCNC(=O)C2CC(=O)Nc2ccc(C)cc2)cc1 (stereo not drawn) 15.2%
COc1ccc(/C=N/NC(=O)CN2CCCC2)cc1 -0.98%
COc1ccc(Br)cc1/C=N/NC(=O)CN1CCCCC1 14.3%
COc1ccc(OC)c(/C=N/NC(=O)CCN2CCN(C(c3ccccc3)c3ccccc3)CC2)c1 -2.42%
O=C(CCN1CCCCC1)N/N=C/c1ccc(Br)cc1 7.98%
COc1cc(/C=N/NC(=O)CCN2CCN(c3ccccc3)CC2)cc(OC)c1OC 4.52%
NNC(=O)CCN1CCN(C(c2ccccc2)c2ccccc2)CC1 -8.98%
O=C(CCN1CCN(C(c2ccccc2)c2ccccc2)CC1)N/N=C/c1ccc(O)cc1O 30.9%
COc1ccc(/C=N\NC(=O)CCN2CCN(c3ccccc3)CC2)cc1OC 7.5%
CN(C)CCN(Cc1ccco1)S(=O)(=O)c1csc(C(N)=O)c1 4.25%
O=C(c1ccccn1)N1CCN(C(=O)c2ccccn2)CC1 3.69%
O=C(c1ccc(OC2CCN(CCCc3ccccc3)CC2)cc1)N1CCCC1 3.48%
NC(=O)NCC1CC1 4.2%
O=C(OCC(=O)N1N=C(c2ccc(Cl)cc2)CC1c1ccco1)c1ccccc1O (stereo not drawn) 3.05%
CC[C@]12c3[nH]c4cc(-c5ccco5)ccc4c3CCN1C(=O)[C@@H](CC(=O)NC/C=C(\C)CCC=C(C)C)C[C@@H]2C(=O)N1CCN(C(=O)C2CC2)CC1 -1.48%
O=C1CSC(c2ccco2)N1 (stereo not drawn) 0.85%
O=C(O)C1CSC(c2ccncc2)N1 (stereo not drawn) 8.95%
COc1ccc(/C=C2/C(=O)N(c3ccccc3)N=C2C)cc1Br 1.8%
CC1=NN(c2ccccc2)C(=O)/C1=C/C=C/c1ccccc1 6.5%
COc1cc(C=C2C(=O)OC(C)(C)OC2=O)ccc1OCC(=O)Nc1ccccc1 4.19%
CC1=NN(c2ccccc2)C(=O)/C1=C/N(C)C 8.12%
COc1ccc(/C=C2/C(=O)N(c3ccccc3)N=C2C)cc1OC 17.9%
CCOc1cc(/C=C2\C(=O)N(CCC#N)N=C2C)ccc1OCC(N)=O 21.4%
C#CCOc1ccc(/C=C2/C(=O)N(c3cccc(C(=O)O)c3)N=C2C)cc1OC 31.7%
COc1ccccc1/C=C1/C(=O)N(c2ccc([N+](=O)[O-])cc2)N=C1C 4.92%
O=C(C1CCN(c2nnc(N3CCCC3=O)s2)CC1)N1CCN(c2cccc(C(F)(F)F)c2)CC1 7.18%
COC(=O)c1cccc2c(C(=O)O)cc(-c3ccccc3)nc12 3.38%
c1ccc2c(c1)ccc1nnc(SCc3ccc4c(c3)OCCO4)n12 3.92%
CC(=O)OC1CC2(C)C(CCC2(O)C(C)=O)C2CCC3C(Cl)C(=O)CCC3(C)C12 (stereo not drawn) 2.5%
COCC(=O)N1C[C@H]2CON(C)[C@H]2C[C@H]1c1cccc(-c2ccccc2OC)c1 15.1%
CCOP(=O)(OCC)c1ccc2c(c1)C(=O)c1ccccc1CC2 9.38%
CCOc1ncccc1C(=O)OCc1c(F)cccc1Cl -3.89%
CC(C)(C)C(=O)Nc1c2c(nn1-c1ccc(F)cc1)CSC2 11%
CCCc1ccc2oc(C(=O)NCCN3CCCC(C(N)=O)C3)c(C)c2c1 (stereo not drawn) -11.6%
COc1ccc2ccccc2c1CNCCCN1CCOCC1 5.19%
CN1CCN(/N=C/c2ccc(-c3ccccc3)cc2)CC1 13.1%
CC(C)(C)c1ccc(-c2nc(C=O)c3ccccn23)cc1 -4.54%
O=Cc1nc(-c2ccccc2Cl)n2ccccc12 3.46%
O=C(O)/C=C/c1nc(-c2ccccc2)n2ccccc12 16.7%
O=Cc1nc(-c2ccc(Cl)cc2)n2ccccc12 -3.25%
CN1CCN(/N=C/c2nc(-c3ccccc3Cl)n3ccccc23)CC1 21.2%
CSc1ccc(/C=N/N2CCN(C)CC2)cc1 11.3%
CN1CCN(/N=C/c2nc(-c3cccc([N+](=O)[O-])c3)n3ccccc23)CC1 12.2%
CSCC[C@H](NC(=O)C1CCC(CNC(=O)[C@@H]2CCCN2C(=O)OC(C)(C)C)CC1)C(=O)O (stereo partly drawn) 0.46%
Cc1ccccc1COCCN1CCN(S(=O)(=O)c2ccccc2)CCC1=O 12.5%
CC(C)Oc1ccc(C(=O)Nc2ccc([N+](=O)[O-])cc2)cc1 11.4%
Cc1cc(=O)oc2cc(NC(=O)c3ccccc3Cl)ccc12 9.35%
CCCc1c(C(=O)N/N=C/C=C/c2ccccc2)nnn1-c1nonc1N 15.9%
COc1ccc(OC(=O)c2cccc(S(=O)(=O)N3CCCC3)c2)cc1 15.8%
O=C(Oc1cccnc1)c1cc(S(=O)(=O)N2CCCCC2)ccc1Cl 2.68%
O=[N+]([O-])c1ccc(C2=Nn3c(Cn4nnc5ccccc54)nnc3SC2)cc1 10.3%
C=C(C)COc1ccc(-c2nc(N)ncc2Oc2ccc(OC)cc2)c(O)c1 -7.13%
CCOc1ccc(-c2nc(N)ncc2Oc2ccc(OC)cc2)c(O)c1 1.9%
COc1cccc(Oc2cncnc2-c2ccc(OC)cc2O)c1 8.42%
C=C(C)COc1ccc(-c2nc(N)ncc2Oc2ccccc2OCC)c(O)c1 10.4%
COc1cccc(Oc2cnc(N)nc2-c2ccc(OC)cc2O)c1 6.49%
CCOc1ccc(-c2[nH]ncc2Oc2ccccc2OCC)c(O)c1 6.69%
Cc1ccc(S(=O)(=O)N2CCOCC2)cc1C(=O)OCC(=O)NC1CCCC1 3.52%
CC(C)(C)NC(=O)NC(=O)COC(=O)CNC(=O)c1cccc(F)c1 0.76%
CCOC(=O)Cc1csc(NC(=O)CN2CCOCC2)n1 5.22%
O=C1NC2(CCc3ccccc32)C(=O)N1CCOc1ccc(Cl)cc1 (stereo not drawn) 2.47%
CCN(C1CCS(=O)(=O)C1)S(=O)(=O)c1ccc(Cl)s1 (stereo not drawn) 4.17%
CCOC(=O)C1=C(O)CSC1=Nc1cccc2ccccc12 1.02%
c1ccc2nc3ccccc3nc2c1 2.14%
Cc1cccc(CN2CCN(C(=O)c3cccc4ccccc34)CC2)c1 15.3%
COc1cccc(CN2CCN(C(=O)c3cccc4ccccc34)CC2)c1OC 17.9%
Cc1ccc(CN2CCN(C(=O)c3cccc4ccccc34)CC2)cc1 23.8%
COc1ccc(OC)c(CN2CCN(C(=O)c3cccc4ccccc34)CC2)c1 13.1%
Cc1cc(C)c(C)c(OCCCN(C)C)c1 17%
CSc1nnnn1-c1cccc(O)c1 -2.6%
Cc1cc(Cl)ccc1Oc1ncnc2onc(C)c12 4.86%
CCOCCCNC(=O)c1ccc(OC2CCN(C(C)=O)CC2)c(OC)c1 9.51%
COCc1cc(Sc2ccc(Cl)cc2)nc(C)n1 3.56%
COCc1cc(NCc2ccc(Cl)cc2)nc(C)n1 5.03%
CC(C)(C)c1ccc(C2=NC(=O)C(CC(=O)O)S2)cc1 (stereo not drawn) 10.5%
CN(C1=NC(=O)C(CC(=O)O)S1)c1ccc(O)cc1 (stereo not drawn) 2.49%
Cc1nn(CC(=O)NCC(C)c2ccccc2)c(=O)c2cc3occc3n12 (stereo not drawn) 10%
Cc1ccc(-c2csc3ncnc(SCC(=O)c4ccc5c(c4)OCCO5)c23)cc1 1.98%
CC1Cc2ccccc2N1C(=O)COc1ccc2c(c1)OCO2 (stereo not drawn) -12.8%
CC(=O)N1CCN(c2ccc(NCc3ccc(-c4ccc(Br)cc4)o3)cc2)CC1 5.41%
CC(=O)c1ccc(N2CCN(C(=S)NCc3ccco3)CC2)cc1 3.83%
CC(=O)N1CCN(c2ccc(NCc3ccc(-c4cccc(Cl)c4)o3)cc2)CC1 15%
CC(=O)N1CCN(c2ccc(NC(=O)c3ccco3)cc2)CC1 8.89%
